# Experimental data taken from the supplement of paper PMC8975748.
# Counter-ions that a name gives are not always drawn. ± gives the standard deviation of the averaged measurements.
# Key:
# [1] = tested on: Saccharomyces cerevisiae BY4741 SeMeCo community; test: mean cell size (pixel area) (pixels); higher = larger cells; conditions: 10 µM; 24 h; SM minimal medium
# Procedure, shortened: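 Yeast cells were fixed with paraformaldehyde, imaged by automated confocal microscopy and analysed in Harmony to obtain mean cell pixel area per well. They came from a four-plasmid fluorescent Saccharomyces cerevisiae BY4741 community, each plasmid complementing one auxotrophy and carrying a fluorescent marker. Before imaging, 70 µl of culture at OD600 = 0.3 was incubated for 24 h in SM medium in 384-well plates predosed acoustically with drug (final 10 µM). Values are means of 3 replicates. Same SeMeCo high-content imaging drug screen: Selleck FDA-approved drugs at 10 µM, 24 h in SM medium, 384-well plates, 3 replicates.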
# [2] = tested on: Saccharomyces cerevisiae BY4741 SeMeCo community; test: z-score of prototroph abundance vs DMSO median; higher = larger share of this subpopulation than in DMSO controls; conditions: 10 µM; 24 h; SM minimal medium; subpopulation (auxotrophy): Prototroph
# Procedure, shortened: (§1)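 Four plasmids, each restoring a single auxotrophy and encoding a distinct fluorescent protein, were carried by a Saccharomyces cerevisiae BY4741 community. After overnight growth to OD600 1.0 and dilution to 0.3, 70 µl per well was grown for 24 h in minimal SM medium on 384-well plates acoustically predosed with library drugs at 10 µM final. Following paraformaldehyde fixation, automated confocal microscopy was used, with single-auxotroph fluorescent strains defining thresholds and autofluorescence correction. Subpopulation abundance was then scored as a z-score against the vehicle-well median.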
# [3] = tested on: Saccharomyces cerevisiae BY4741 SeMeCo community; test: z-score of subpopulation abundance vs DMSO median, subpopulation auxotrophic for M; higher = larger share of this subpopulation than in DMSO controls; conditions: 10 µM; 24 h; SM minimal medium; subpopulation (auxotrophy): M
# Procedure, shortened: as §1
# [4] = tested on: Saccharomyces cerevisiae BY4741 SeMeCo community; test: z-score of subpopulation abundance vs DMSO median, subpopulation auxotrophic for L; higher = larger share of this subpopulation than in DMSO controls; conditions: 10 µM; 24 h; SM minimal medium; subpopulation (auxotrophy): L
# Procedure, shortened: as §1
# [5] = tested on: Saccharomyces cerevisiae BY4741 SeMeCo community; test: z-score of subpopulation abundance vs DMSO median, subpopulation auxotrophic for U; higher = larger share of this subpopulation than in DMSO controls; conditions: 10 µM; 24 h; SM minimal medium; subpopulation (auxotrophy): U
# Procedure, shortened: as §1
# [6] = tested on: Saccharomyces cerevisiae BY4741 SeMeCo community; test: z-score of subpopulation abundance vs DMSO median, subpopulation auxotrophic for H; higher = larger share of this subpopulation than in DMSO controls; conditions: 10 µM; 24 h; SM minimal medium; subpopulation (auxotrophy): H
# Procedure, shortened: as §1
# [7] = tested on: Saccharomyces cerevisiae BY4741 SeMeCo community; test: z-score of subpopulation abundance vs DMSO median, subpopulation auxotrophic for LU; higher = larger share of this subpopulation than in DMSO controls; conditions: 10 µM; 24 h; SM minimal medium; subpopulation (auxotrophy): LU
# Procedure, shortened: as §1
# [8] = tested on: Saccharomyces cerevisiae BY4741 SeMeCo community; test: z-score of subpopulation abundance vs DMSO median, subpopulation auxotrophic for LM; higher = larger share of this subpopulation than in DMSO controls; conditions: 10 µM; 24 h; SM minimal medium; subpopulation (auxotrophy): LM
# Procedure, shortened: as §1
# [9] = tested on: Saccharomyces cerevisiae BY4741 SeMeCo community; test: z-score of subpopulation abundance vs DMSO median, subpopulation auxotrophic for HM; higher = larger share of this subpopulation than in DMSO controls; conditions: 10 µM; 24 h; SM minimal medium; subpopulation (auxotrophy): HM
# Procedure, shortened: as §1
# [10] = tested on: Saccharomyces cerevisiae BY4741 SeMeCo community; test: z-score of subpopulation abundance vs DMSO median, subpopulation auxotrophic for HU; higher = larger share of this subpopulation than in DMSO controls; conditions: 10 µM; 24 h; SM minimal medium; subpopulation (auxotrophy): HU
# Procedure, shortened: as §1
# [11] = tested on: Saccharomyces cerevisiae BY4741 SeMeCo community; test: z-score of subpopulation abundance vs DMSO median, subpopulation auxotrophic for UM; higher = larger share of this subpopulation than in DMSO controls; conditions: 10 µM; 24 h; SM minimal medium; subpopulation (auxotrophy): UM
# Procedure, shortened: as §1
# [12] = tested on: Saccharomyces cerevisiae BY4741 SeMeCo community; test: z-score of subpopulation abundance vs DMSO median, subpopulation auxotrophic for HLU; higher = larger share of this subpopulation than in DMSO controls; conditions: 10 µM; 24 h; SM minimal medium; subpopulation (auxotrophy): HLU
# Procedure, shortened: as §1
# [13] = tested on: Saccharomyces cerevisiae BY4741 SeMeCo community; test: z-score of subpopulation abundance vs DMSO median, subpopulation auxotrophic for HLM; higher = larger share of this subpopulation than in DMSO controls; conditions: 10 µM; 24 h; SM minimal medium; subpopulation (auxotrophy): HLM
# Procedure, shortened: as §1
# [14] = tested on: Saccharomyces cerevisiae BY4741 SeMeCo community; test: z-score of subpopulation abundance vs DMSO median, subpopulation auxotrophic for HUM; higher = larger share of this subpopulation than in DMSO controls; conditions: 10 µM; 24 h; SM minimal medium; subpopulation (auxotrophy): HUM
# Procedure, shortened: as §1
# [15] = tested on: Saccharomyces cerevisiae BY4741 SeMeCo community; test: z-score of subpopulation abundance vs DMSO median, subpopulation auxotrophic for LUM; higher = larger share of this subpopulation than in DMSO controls; conditions: 10 µM; 24 h; SM minimal medium; subpopulation (auxotrophy): LUM
# Procedure, shortened: as §1
# [16] = tested on: Saccharomyces cerevisiae BY4741 SeMeCo community; test: z-score of subpopulation abundance vs DMSO median, subpopulation auxotrophic for HLUM; higher = larger share of this subpopulation than in DMSO controls; conditions: 10 µM; 24 h; SM minimal medium; subpopulation (auxotrophy): HLUM
# Procedure, shortened: as §1
# [17] = tested on: Saccharomyces cerevisiae BY4741 SeMeCo community; test: z-score of subpopulation abundance vs DMSO median, subpopulation auxotrophic for HL; higher = larger share of this subpopulation than in DMSO controls; conditions: 10 µM; 24 h; SM minimal medium; subpopulation (auxotrophy): HL
# Procedure, shortened: as §1
Compound,mean cell size [1],z-score of prototroph abundance [2],z-score of subpopulation abundance [3],z-score of subpopulation abundance [4],z-score of subpopulation abundance [5],z-score of subpopulation abundance [6],z-score of subpopulation abundance [7],z-score of subpopulation abundance [8],z-score of subpopulation abundance [9],z-score of subpopulation abundance [10],z-score of subpopulation abundance [11],z-score of subpopulation abundance [12],z-score of subpopulation abundance [13],z-score of subpopulation abundance [14],z-score of subpopulation abundance [15],z-score of subpopulation abundance [16],z-score of subpopulation abundance [17]
C[C@]12CCC(=O)C=C1[C@@H]1C[C@@H]1[C@H]1[C@@H]3[C@@H]4C[C@@H]4[C@@]4(CCC(=O)O4)[C@@]3(C)CC[C@@H]12 [Drospirenone],12.53 ± 0.089,-0.22,0.59,-0.08,-0.17,-0.17,0.11,1.26,0.03,0.03,-0.14,0.26,0.31,-0.41,0.85,-0.05,
C[C@]12CC[C@@H]3c4ccc(OC(=O)c5ccccc5)cc4CC[C@H]3[C@@H]1CC[C@@H]2O [Estradiol Benzoate],12.4 ± 0.25,-0.27,0.35,0.05,-0.43,-0.36,-0.68,0.31,0.05,-0.12,0.15,-0.51,-0.6,0.38,0.37,-0.15,-0.31
CCOC(=O)c1ccc(O)cc1 [Ethylparaben],12.5 ± 0.25,-1.38,-0.6,-0.33,1.83,-0.25,0.65,-0.67,-0.62,1.78,,-0.25,0.26,0.44,0.63,1.8,-0.54
CC[C@@]1(O)C(=O)OCc2c1cc1n(c2=O)Cc2cc3c(CN(C)C)c(O)ccc3nc2-1 [Topotecan HCl],12.5 ± 0.14,1.13,1.3,0.17,-1.89,0.59,-1.86,0.34,0.51,-2.17,-1.6,-0.87,0.12,-0.98,-0.62,-0.39,
CC[N+](CC)(CC)CCOc1cccc(OCC[N+](CC)(CC)CC)c1OCC[N+](CC)(CC)CC [Gallamine Triethiodide],12.6 ± 0.14,0.05,0.42,-0.79,0.76,-0.16,0.16,-0.42,-0.01,0.25,0.33,0.07,-0.27,0.25,-0.03,-0.08,-1.15
C=CCCCCCCCCC(=O)[O-].C=CCCCCCCCCC(=O)[O-].[Zn+2] [Zinc Undecylenate],11.6 ± 0.15,2.41,-3.83,-1.01,-0.17,-1.44,-1.37,-2.11,-2.65,2.38,,3.75,-0.76,-0.02,-0.54,3.48,-0.05
C[C@H]1NCc2cc(-c3ccc4c(=O)c(C(=O)O)cn(C5CC5)c4c3OC(F)F)ccc21 [Garenoxacin],12.34 ± 0.078,,0.86,-0.44,0.6,-0.22,-0.05,0.15,0.28,0.7,-0.07,0.74,0.1,0.84,0.75,-0.08,0.46
CC1(C)S[C@@H]2[C@H](NC(=O)[C@H](N)c3ccccc3)C(=O)N2[C@H]1C(=O)OCOC(=O)[C@@H]1N2C(=O)C[C@H]2S(=O)(=O)C1(C)C [Sultamicillin Tosylate],12.28 ± 0.1,-0.54,0.72,-0.36,0.67,-0.32,-0.03,-0.09,0.76,0.19,0.25,-0.45,-0.09,0.26,-0.41,-0.64,0.21
COc1ccc2c(c1)c(CC(=O)O)c(C)n2C(=O)c1ccc(Cl)cc1 [Indomethacin],12.29 ± 0.12,0.27,-0.33,0.48,0.52,-0.68,-0.17,0.16,-1.04,-0.04,,-0.33,-1.07,0.09,0.47,-0.35,-0.38
CCCCNc1ccc(C(=O)OCCN(C)C)cc1 [Tetracaine HCl],12.52 ± 0.015,,0.03,-0.03,0.72,-0.2,1.2,0.43,0.5,0.08,0.04,-0.27,0.52,0.58,0,0.94,0
COc1cccc(CCc2ccccc2OCC(CN(C)C)OC(=O)CCC(=O)O)c1 (stereo not drawn) [Sarpogrelate hydrochloride],12.3 ± 0.35,,-0.54,-0.31,-0.21,-0.59,-0.09,-0.29,-0.54,-0.27,0.14,-0.99,-0.89,-0.04,-0.21,-0.48,-0.5
CCOC(=O)C1=C(COCCN)NC(C)=C(C(=O)OC)C1c1ccccc1Cl (stereo not drawn) [Amlodipine Besylate],12.6 ± 0.18,2.4,5.2,2.94,-6.89,3.81,-6.85,6.36,4.12,-7.3,-8.17,-3.58,5.98,-6.15,-4.74,-1.58,4.37
C#C[C@]1(O)CC[C@H]2[C@@H]3CCC4=CC(=O)CC[C@@H]4[C@H]3C(=C)C[C@@]21CC [Etonogestrel],12.4 ± 0.14,0.26,-1.48,-0.43,1.19,0.15,0.5,-0.7,-1.24,0.83,,0.5,-0.55,-0.52,-0.63,-0.23,-0.29
C[C@@H](c1ncncc1F)[C@](O)(Cn1cncn1)c1ccc(F)cc1F [Voriconazole],11.9 ± 0.18,,0.27,-2.55,-0.12,12.8,1.96,1.93,10.2,9.96,16.4,16.6,41.5,14.4,5.58,16.5,6.37
